Assay results: PubChem BioAssay AID1159580 (chemical genetic matrix, 2015)
In all, about 5,500 compounds went through this assay and about 2,000 (36%) were called active. Not shown: some 18% with an inconclusive outcome. The list shows a part of the results. Unmarked numbers belong to inactive results. Rule as the data show it: active = normalized growth mostly below about 0.91 (no sharp cut-off); inconclusive = no clear call, values can overlap the other calls; inactive = mostly above about 0.92.

Experiment: chemical genetic growth profiling, strain panel (AID 1159580);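 also: tested at 20 µM; growth read once vehicle control cultures reached saturation at 30 °C; 1 = growth at the plate median or of vehicle wells; lower values mean less growth of the strain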
Details: growth OD

Q: With `Cc1cccc(Nc2ccccc2C(=O)O)c1C` as the compound, how does the normalized growth (S. cerevisiae deletion strains, locus YJR075W, strain HOC1, active compounds read low) read?
A: 0.937

Q: What about the normalized growth (S. cerevisiae deletion strains, locus YKL009W, strain mrt4, active compounds read low) of the same compound?
A: 0.874 (active)

Q: And the normalized growth (S. cerevisiae deletion strains, locus YKL068W, active compounds read low)?
A: 0.985

Q: And the normalized growth (S. cerevisiae deletion strains, locus YKL085W, strain MDH1 (second series), active compounds read low)?
A: 0.972

Q: And the normalized growth (S. cerevisiae deletion strains, locus YKL085W, strain MDH1, active compounds read low)?
A: 0.972

Q: What about the normalized growth (S. cerevisiae deletion strains, locus YKL160W, strain elf1, active compounds read low) of the same compound?
A: 0.921

Q: And the normalized growth (S. cerevisiae deletion strains, locus YKL190W, strain CNB1, active compounds read low)?
A: 0.908 (active)

Q: What about the normalized growth (S. cerevisiae deletion strains, locus YKR001C, strain vps1, active compounds read low) of the same compound?
A: 0.676 (active)

Q: What about the normalized growth (S. cerevisiae deletion strains, locus YKR026C, strain gcn3, active compounds read low) of the same compound?
A: 0.877 (active)

Q: And the normalized growth (S. cerevisiae deletion strains, locus YKR091W, strain srl3, active compounds read low)?
A: 0.909 (active)

Q: And the normalized growth (S. cerevisiae deletion strains, locus YLL001W, strain dnm1, active compounds read low)?
A: 0.914

Q: And the normalized growth (S. cerevisiae deletion strains, locus YLL026W, active compounds read low)?
A: 0.952

Q: And the normalized growth (S. cerevisiae deletion strains, locus YLL041C, strain sdh2, active compounds read low)?
A: 0.901 (active)

Q: What about the normalized growth (S. cerevisiae deletion strains, locus YLR027C, strain aat2, active compounds read low) of the same compound?
A: 0.936

Q: And the normalized growth (S. cerevisiae deletion strains, locus YLR039C, strain RIC1, active compounds read low)?
A: 0.597 (active)

Q: What about the normalized growth (S. cerevisiae deletion strains, locus YLR058C, strain SHM2, active compounds read low) of the same compound?
A: 0.906

Q: What about the normalized growth (S. cerevisiae deletion strains, locus YLR102C, strain apc9, active compounds read low) of the same compound?
A: 0.876 (active)

Q: What about the normalized growth (S. cerevisiae deletion strains, locus YLR113W, strain HOG1, active compounds read low) of the same compound?
A: 0.903

Q: And the normalized growth (S. cerevisiae deletion strains, locus YLR221C, strain rsa3, active compounds read low)?
A: 0.925

Q: What about the normalized growth (S. cerevisiae deletion strains, locus YLR258W, strain gsy2, active compounds read low) of the same compound?
A: 0.924

Q: And the normalized growth (S. cerevisiae deletion strains, locus YLR262C, strain YPT6 (second series), active compounds read low)?
A: 0.749 (active)

Q: What about the normalized growth (S. cerevisiae deletion strains, locus YLR262C, strain YPT6, active compounds read low) of the same compound?
A: 0.683

Q: And the normalized growth (S. cerevisiae deletion strains, locus YLR268W, strain sec22, active compounds read low)?
A: 0.869 (active)

Q: What about the normalized growth (S. cerevisiae deletion strains, locus YLR320W, strain mms22, active compounds read low) of the same compound?
A: 0.894

Q: What about the normalized growth (S. cerevisiae deletion strains, locus YLR330W, strain CHS5, active compounds read low) of the same compound?
A: 0.87 (active)

Q: What about the normalized growth (S. cerevisiae deletion strains, locus YLR342W, strain FKS1 (second series), active compounds read low) of the same compound?
A: 0.756 (active)

Q: And the normalized growth (S. cerevisiae deletion strains, locus YLR342W, strain FKS1, active compounds read low)?
A: 0.897 (active)

Q: And the normalized growth (S. cerevisiae deletion strains, locus YLR357W, strain rsc2, active compounds read low)?
A: 0.979

Q: And the normalized growth (S. cerevisiae deletion strains, locus YLR370C, strain arc18, active compounds read low)?
A: 0.913

Q: What about the normalized growth (S. cerevisiae deletion strains, locus YLR371W, strain rom2, active compounds read low) of the same compound?
A: 0.858 (active)

Q: What about the normalized growth (S. cerevisiae deletion strains, locus YLR384C, strain iki3, active compounds read low) of the same compound?
A: 0.894 (active)

Q: And the normalized growth (S. cerevisiae deletion strains, locus YLR418C, strain cdc73, active compounds read low)?
A: 0.775 (active)

Q: And the normalized growth (S. cerevisiae deletion strains, locus YML016C, strain PPZ1, active compounds read low)?
A: 0.886 (active)

Q: What about the normalized growth (S. cerevisiae deletion strains, locus YML032C, strain rad52, active compounds read low) of the same compound?
A: 0.891 (active)

Q: And the normalized growth (S. cerevisiae deletion strains, locus YML120C, strain ndi1, active compounds read low)?
A: 0.922

Q: And the normalized growth (S. cerevisiae deletion strains, locus YML124C, strain tub3, active compounds read low)?
A: 0.843 (active)

Q: And the normalized growth (S. cerevisiae deletion strains, locus YMR058W, strain fet3, active compounds read low)?
A: 0.918

Q: What about the normalized growth (S. cerevisiae deletion strains, locus YMR078C, strain ctf18, active compounds read low) of the same compound?
A: 0.838 (active)

Q: And the normalized growth (S. cerevisiae deletion strains, locus YMR125W, strain sto1, active compounds read low)?
A: 0.955

Q: And the normalized growth (S. cerevisiae deletion strains, locus YMR129W, active compounds read low)?
A: 0.908 (active)

Q: And the normalized growth (S. cerevisiae deletion strains, locus YMR205C, strain PFK2, active compounds read low)?
A: 0.919

Q: What about the normalized growth (S. cerevisiae deletion strains, locus YMR223W, strain ubp8, active compounds read low) of the same compound?
A: 0.869 (active)

Q: What about the normalized growth (S. cerevisiae deletion strains, locus YMR231W, strain pep5, active compounds read low) of the same compound?
A: 0.9 (active)

Q: What about the normalized growth (S. cerevisiae deletion strains, locus YMR263W, strain SAP30, active compounds read low) of the same compound?
A: 0.891

Q: And the normalized growth (S. cerevisiae deletion strains, locus YMR307W, strain GAS1, active compounds read low)?
A: 0.672

Q: What about the normalized growth (S. cerevisiae deletion strains, locus YNL067W, strain RPL9B, active compounds read low) of the same compound?
A: 0.926

Q: And the normalized growth (S. cerevisiae deletion strains, locus YNL071W, strain lat1, active compounds read low)?
A: 0.897 (active)

Q: What about the normalized growth (S. cerevisiae deletion strains, locus YNL128W, strain TEP1, active compounds read low) of the same compound?
A: 0.988

Q: What about the normalized growth (S. cerevisiae deletion strains, locus YNL153C, strain GIM3, active compounds read low) of the same compound?
A: 0.933

Q: What about the normalized growth (S. cerevisiae deletion strains, locus YNL183C, strain NPR1, active compounds read low) of the same compound?
A: 0.805 (active)

Q: And the normalized growth (S. cerevisiae deletion strains, locus YNL209W, strain ssb2, active compounds read low)?
A: 0.939

Q: What about the normalized growth (S. cerevisiae deletion strains, locus YNL233W, strain BNI4, active compounds read low) of the same compound?
A: 0.927

Q: What about the normalized growth (S. cerevisiae deletion strains, locus YNL248C, strain rpa49, active compounds read low) of the same compound?
A: 0.971

Q: And the normalized growth (S. cerevisiae deletion strains, locus YNL250W, strain rad50, active compounds read low)?
A: 0.988

Q: And the normalized growth (S. cerevisiae deletion strains, locus YNL271C, strain bni1, active compounds read low)?
A: 0.941

Q: What about the normalized growth (S. cerevisiae deletion strains, locus YNL298W, strain CLA4, active compounds read low) of the same compound?
A: 0.844 (active)

Q: What about the normalized growth (S. cerevisiae deletion strains, locus YNL307C, strain MCK1, active compounds read low) of the same compound?
A: 0.626 (active)

Q: What about the normalized growth (S. cerevisiae deletion strains, locus YNL322C, strain KRE1 (second series), active compounds read low) of the same compound?
A: 0.898 (active)

Q: What about the normalized growth (S. cerevisiae deletion strains, locus YNL322C, strain KRE1, active compounds read low) of the same compound?
A: 0.912 (active)

Q: And the normalized growth (S. cerevisiae deletion strains, locus YNR049C, strain mso1, active compounds read low)?
A: 0.912 (active)

Q: What about the normalized growth (S. cerevisiae deletion strains, locus YNR052C, strain pop2, active compounds read low) of the same compound?
A: 0.878 (active)

Q: And the normalized growth (S. cerevisiae deletion strains, locus YOL006C, strain TOP1, active compounds read low)?
A: 0.884

Q: What about the normalized growth (S. cerevisiae deletion strains, locus YOL012C, strain htz1) of the same compound?
A: 1.12

Q: And the normalized growth (S. cerevisiae deletion strains, locus YOL147C, strain pex11, active compounds read low)?
A: 0.87 (active)

Q: And the normalized growth (S. cerevisiae deletion strains, locus YOR001W, strain rrp6, active compounds read low)?
A: 0.938

Q: What about the normalized growth (S. cerevisiae deletion strains, locus YOR061W, strain CKA2, active compounds read low) of the same compound?
A: 0.894

Q: What about the normalized growth (S. cerevisiae deletion strains, locus YOR069W, strain VPS5, active compounds read low) of the same compound?
A: 0.893 (active)

Q: What about the normalized growth (S. cerevisiae deletion strains, locus YOR070C, strain gyp1, active compounds read low) of the same compound?
A: 0.928

Q: What about the normalized growth (S. cerevisiae deletion strains, locus YOR080W, strain dia2, active compounds read low) of the same compound?
A: 0.941

Q: And the normalized growth (S. cerevisiae deletion strains, locus YOR083W, strain WHI5, active compounds read low)?
A: 0.921

Q: What about the normalized growth (S. cerevisiae deletion strains, locus YOR106W, strain vam3, active compounds read low) of the same compound?
A: 0.94

Q: What about the normalized growth (S. cerevisiae deletion strains, locus YOR136W, strain idh2, active compounds read low) of the same compound?
A: 0.958

Q: And the normalized growth (S. cerevisiae deletion strains, locus YOR144C, strain elg1, active compounds read low)?
A: 0.86 (active)

Q: And the normalized growth (S. cerevisiae deletion strains, locus YOR184W, strain ser1, active compounds read low)?
A: 0.724 (active)

Q: What about the normalized growth (S. cerevisiae deletion strains, locus YOR231W, strain MKK1, active compounds read low) of the same compound?
A: 0.919

Q: And the normalized growth (S. cerevisiae deletion strains, locus YOR265W, strain rbl2, active compounds read low)?
A: 0.908 (active)

Q: And the normalized growth (S. cerevisiae deletion strains, locus YOR270C, strain vph1, active compounds read low)?
A: 0.868

Q: What about the normalized growth (S. cerevisiae deletion strains, locus YOR290C, strain snf2, active compounds read low) of the same compound?
A: 0.919

Q: And the normalized growth (S. cerevisiae deletion strains, locus YOR316C, strain cot1, active compounds read low)?
A: 0.874 (active)

Q: And the normalized growth (S. cerevisiae deletion strains, locus YPL051W, strain arl3, active compounds read low)?
A: 0.906 (active)

Q: What about the normalized growth (S. cerevisiae deletion strains, locus YPL055C, strain LGE1, active compounds read low) of the same compound?
A: 0.881

Q: And the normalized growth (S. cerevisiae deletion strains, locus YPL078C, strain atp4, active compounds read low)?
A: 0.893

Q: What about the normalized growth (S. cerevisiae deletion strains, locus YPL106C, strain sse1, active compounds read low) of the same compound?
A: 1.05

Q: What about the normalized growth (S. cerevisiae deletion strains, locus YPL240C, strain hsp82, active compounds read low) of the same compound?
A: 0.915 (active)

Q: And the normalized growth (S. cerevisiae deletion strains, locus YPL241C, strain CIN2, active compounds read low)?
A: 0.902 (active)

Q: What about the normalized growth (S. cerevisiae deletion strains, locus YPL256C, strain CLN2, active compounds read low) of the same compound?
A: 0.874

Q: And the normalized growth (S. cerevisiae deletion strains, locus YPR119W, strain clb2, active compounds read low)?
A: 0.856 (active)

Q: What about the normalized growth (S. cerevisiae deletion strains, locus YPR141C, strain kar3, active compounds read low) of the same compound?
A: 0.981

Q: What about the normalized growth (S. cerevisiae deletion strains, locus YPR163C, strain tif3, active compounds read low) of the same compound?
A: 0.893 (active)

Q: What about the normalized growth (S. cerevisiae deletion strains, locus YPR167C, strain met16, active compounds read low) of the same compound?
A: 0.87 (active)

Q: What about the normalized growth (S. cerevisiae deletion strains, strain wtn01, active compounds read low) of the same compound?
A: 0.911

Q: And the normalized growth (S. cerevisiae strains, strain wild type, active compounds read low)?
A: 0.937
